Where “and” joins values, the source holds several entries; their conditions need not be identical. Identical values can stand only once. Screen size: about 71,000 compounds; about 1,400 (2%) were called active. Not shown: some 3% with an inconclusive outcome. The call rests on the fitted dose curve; in most records, active means well fitted curve in the direction sought with a large enough effect; inconclusive means small, poorly fitted or top-dose-only effect; inactive means no such curve, though single readings can be large or run the other way. The full list was thinned out, with actives kept by preference. More than one record can exist for a structure, and the calls need not agree.
target: Microtubule-associated protein tau (Homo sapiens) (UniProt P10636); assay: qHTS Assay for Tau Filament Binding; conditions: recombinant tau filaments, thioflavin S fluorescence, 15 h; series mostly up to 57.1 µM; activity change, negative = inhibition: at the top concentration;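 further: actives lower thioflavin S fluorescence by blocking filaments or displacing dye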
Text: NIH Molecular Libraries Screening Centers Network [MLSCN]
NIH Chemical Genomics Center [NCGC]
Assay Provider: Jeffrey A. Kuret, Ohio State University
Tau monomers form filaments in vitro in the presence of anionic detergents or fatty acids. The dye Thioflavine S (ThS) binds to tau filaments and upon binding, increases in fluorescence several fold. Small molecules that displace ThS binding or prevent filament binding are identified by a reduction in ThS fluorescence. This assay used histidine-tagged, recombinant human tau protein containing the products of exons 2, 3, and 10 that was provided by Jeff Kuret, Ohio State University. To form filaments, 1 uM tau was incubated with 30 uM sodium octadecylsulfate (ODS) in reagent buffer (10 uM thioflavine S, 5 mM 1,4-dithioerythreitol (DTT), 100 mM sodium chloride, 10 mM HEPES pH 7.4) for 15 hrs at 37 C.
NCGC Assay Protocol Summary:
Assay Steps. Two uL/well of 2 uM tau in reagent buffer (10 uM thioflavine S, 5 mM DTT, 100 mM sodium chloride, 10 mM HEPES pH 7.4) was dispensed into solid black 1536-well plates. Twenty-three nL compound was transferred to the assay plate after which 2 uL/well of 60 uM ODS in reagent buffer was dispensed for a final assay volume of 4 uL /well. Following 15 hours of incubation at 37 C, fluorescence was detected by an Envision (Perkin Elmer) using 450/8 nm excitation and 510/23 nm emission.
Keywords: NIH Roadmap, MLSCN, MLI, MLSMR, qHTS, NCGC, Alzheimer's disease, Neurofibrillary lesions, tau, tubulin assembly, microtubule stability, cytoskeletal integrity, fibrillization, thioflavin dyes, Amyloidgenic
On the % scale 0 is the no-effect control and ±100 the full control effect; potency means the concentration at half of the fitted maximal effect.

Chain of Microtubule-associated protein tau (Homo sapiens) (P10636 whole entry, looked up): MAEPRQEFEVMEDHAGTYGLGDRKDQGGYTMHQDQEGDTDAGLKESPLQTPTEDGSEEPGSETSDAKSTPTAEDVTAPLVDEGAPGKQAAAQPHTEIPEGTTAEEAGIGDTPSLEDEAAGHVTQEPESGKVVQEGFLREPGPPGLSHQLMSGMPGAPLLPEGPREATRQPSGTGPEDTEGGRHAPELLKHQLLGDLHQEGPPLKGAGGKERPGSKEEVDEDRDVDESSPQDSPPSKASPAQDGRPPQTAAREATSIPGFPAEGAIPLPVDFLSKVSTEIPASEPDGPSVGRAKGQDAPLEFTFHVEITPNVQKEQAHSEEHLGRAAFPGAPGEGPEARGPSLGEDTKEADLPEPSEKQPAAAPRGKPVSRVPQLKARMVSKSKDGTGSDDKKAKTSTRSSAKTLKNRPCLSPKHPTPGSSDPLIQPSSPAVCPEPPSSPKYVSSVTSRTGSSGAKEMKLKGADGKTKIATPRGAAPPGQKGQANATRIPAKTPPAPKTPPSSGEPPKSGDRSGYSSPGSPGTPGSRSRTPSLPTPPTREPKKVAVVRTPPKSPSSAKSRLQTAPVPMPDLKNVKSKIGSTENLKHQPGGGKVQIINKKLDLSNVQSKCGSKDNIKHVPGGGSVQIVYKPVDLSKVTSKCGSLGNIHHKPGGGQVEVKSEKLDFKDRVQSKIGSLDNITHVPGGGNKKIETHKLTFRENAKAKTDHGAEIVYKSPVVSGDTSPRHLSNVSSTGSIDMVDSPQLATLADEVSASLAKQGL

| SMILES | Potency | activity change, negative = inhibition |
| --- | --- | --- |
| C[C@]12CC[C@H](O)C[C@@H]1CC[C@H]1[C@H]2CC[C@]2(C)C(=O)CC[C@@H]12 | inactive |  |
| Fc1ccc(C(OCCN2CCN(C/C=C\c3ccccc3)CC2)c2ccc(F)cc2)cc1 | 12.6 µM (active) |  |
| Nc1ccc(Cc2ccc(N)c(Cl)c2)cc1Cl |  | -16.2% (inactive) |
| CCNC[C@H](O)c1cccc(O)c1 |  | 4.3% [at 25.6 µM] (inactive) |
| ClCCBr |  | -12.3% (inactive) |
| c1ccc(N2CC[C@@]3(CCCNC3)C2)nc1 |  | 1.4% (inactive) |
| CN1CCN(C(=O)O[C@@H]2c3nccnc3C(=O)N2c2ccc(Cl)cn2)CC1 | inactive |  |
| Nc1ccc([N+](=O)[O-])cc1 |  | 2.8% (inactive) |
| CC(C)(Cc1c[nH]c2ccc(Cl)cc12)NCCOc1ccccc1OCC1CC1 |  | 49.6% (inactive) |
| CC(Cl)Cl |  | -2.3% (inactive) |
| O=C1C2(Cl)C3(Cl)C4(Cl)C(Cl)(Cl)C5(Cl)C3(Cl)C1(Cl)C5(Cl)C24Cl (stereo not given) | inactive and 15.8 µM (active) |  |
| Clc1ccccc1 |  | 60.1% (inactive) |
| CC(=O)c1c(O)c(C)c(O)c(Cc2c(O)c3c(c(C(=O)/C=C\c4ccccc4)c2O)OC(C)(C)C=C3)c1O | 15.8 µM (active) and 25.1 µM (active) |  |
| CC(C)CC(C)Nc1ccc(Nc2ccccc2)cc1 (stereo not given) | 15.8 µM (active) |  |
| O=C(Nc1cccc(F)c1)N1CC[C@@]2(CCCN(C(=O)Oc3ccccc3)C2)C1 |  | 4.7% (inactive) |
| c1ccc(CN2CC[C@@]3(CCCNC3)C2)cc1 |  | 8.4% (inactive) |
| Clc1cccc(Cl)c1Cl |  | 2.2% (inactive) |
| CC(C)(C)C(O)(CCc1ccc(Cl)cc1)Cn1cncn1 (stereo not given) |  | -11.7% [at 57.1 µM, filaments grown with octadecylsulfate alongside compound] (inactive) |
| N#CCCCl | inactive |  |
| Cc1cc(-c2ccc(N)c(C)c2)ccc1N |  | -17.3% (inactive) |
| ClC(Cl)=C(Cl)C(Cl)=C(Cl)Cl |  | -4.5% (inactive) |
| CCCCC#N |  | 1.9% (inactive) |
| C=CC#N |  | -14.1% (inactive) |
| c1ccc2c(c1)[I+]c1ccccc1-2 | inactive and 39.8 µM (active) |  |
| CC[C@@](O)(C(=O)O)c1cc2n(c(=O)c1CO)Cc1cc3ccccc3nc1-2 |  | 6.4% [at 11.4 µM] (inactive) |
